Test results as given in PubChem BioAssay (NCI).
Values joined by “and” are separate entries in the source; they are usually repeats but may differ in a detail not shown here. Identical values can stand only once. Compounds without any hit were thinned out: in the full panel of roughly 83,000, 20% have a hit.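 Negative percent growth values reflect cell death: -40 means 40% of the cells present at the start died, and -100 means all died.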 Active and inactive are the calls of the source.

test system: NCI-H322M lung; assay: NCI-60 one-dose screen, 48 h (100 = growth as untreated, 0 = no growth, -100 = all killed); details: 10 µM
Experimental: Growth inhibition of the NCI-H322M human Non-Small Cell Lung tumor cell line is measured as a screen for anti-cancer activity. Cells are grown in 96 well plates and exposed to the test compound for 48 hours. Compounds are tested at a single concentration, which is 10^-5 M for most compounds. The reported endpoint is percent growth (GI% or GIPRCNT), where numbers from 0 - 100% represent growth inhibition, and numbers from -100% - 0 represent cell death. For example, a value of 40 represents 60% growth inhibition. A value of 0 means no net growth occurred over the course of the experiment. A value of -40 indicates 40% of cells at the beginning of the experiment died by the end of the experiment. A value of -100 means all cells are dead at the end of the experiment.
NCI-60 Human Tumor Cell Lines Screen was performed using the standard one-dose NCI protocol, which is described in more detail at https://dtp.cancer.gov/discovery_development/nci-60/default.htm.
Compounds with GIPRCNT values below 10 were considered active. Activity score was based on GIPRCNT using the following formula: […]
Score is 0 for GIPRCNT values of 100 or above, 50 for GIPRCNT values of 0, and 100 for GIPRCNT values of -100.

Row | SMILES | growth
1 | CS/C(=C\c1ccc(C(=O)c2ccc(C)cc2)n1C)S(C)=O (stereo not given) | 98% (inactive)

same assay, conditions: 10 µM unless noted

Row | SMILES | growth
2 | O=C(OCc1ccccc1)c1ccccc1 | 115% (inactive) and 106% (inactive)
3 | COc1ccccc1OCC(O)CO (stereo not given) | 75.7% (inactive) and 115% (inactive)
4 | Cc1c(O)nc(N)[nH]c1=O | 104% (inactive)
5 | COc1cc2oc3cc(=O)cc4oc(-c5ccccc5)cc(c2c2c1CCC(c1ccccc1)O2)c43 (stereo not given) | 101% (inactive)
6 | Cc1ccc(NC(=S)N/C=C(\c2ccccc2)S(=O)Cc2ccccc2)c(C)c1 (stereo not given) | 94.8% (inactive)
7 | C(=N\OCCc1ccccc1)/c1ccccn1 | 138% (inactive) and 105% (inactive)
8 | OC1CCCN(Cc2ccccc2)C1 (stereo not given) | 113% (inactive)
9 | CCCCNC(=O)c1ccccc1C | 89.4% (inactive)
10 | CC(=O)Nc1cscc1NC(C)=O | 80.1% (inactive)
11 | Cc1cc(-c2ccc(N=Nc3c(C)nn(-c4ccc(S(=O)(=O)O)cc4)c3O)c(C)c2)ccc1N=Nc1ccc(O)c(C(=O)O)c1 | 107% (inactive)
12 | Cc1cccc(Cl)c1N | 127% (inactive)
13 | COc1ccc(CCn2cnn3c(=O)c4ccccc4nc3c2=O)cc1OC | 103% (inactive) and 110% (inactive)
14 | O=P(O)(O)OC1C(OP(=O)(O)O)C(OP(=O)(O)O)C(OP(=O)(O)O)C(OP(=O)(O)O)C1OP(=O)(O)O.[Cu+2] (stereo not given) | 106% (inactive)
15 | Cc1c(Cl)c(C)c(Cc2c(C)c(Cl)c(C)c(Cl)c2O)c(O)c1Cl | 16.1% (inactive)
16 | CC(C)(C)C1=CC(=O)C(C(C)(C)C)=CC1=O | 104% (inactive) and 102% (inactive)
17 | Cc1ccc2cccc([N+](=O)[O-])c2n1 | 110% (inactive) and 90.5% (inactive)
18 | S=c1nc[nH]c2nc[nH]c12 | 33% [50 µM] (inactive)
19 | O=C1C(=O)c2ccccc2C(O)=C1CC=C(Cl)Cl | 75.8% (inactive) and 58% (inactive)
20 | CCOCCC(=O)O | 113% (inactive)

Row | SMILES | growth
21 | COCCNC(C)=O | 108% (inactive)
22 | CC1OS(=O)OC1C (stereo not given) | 108% (inactive) and 94% (inactive)
23 | COc1ccc2nccc(Cl)c2c1 | 97.1% (inactive)
24 | C/C(CC(C)C)=N/NC(N)=S | 96.9% (inactive)
25 | O=C(N=C1C(=O)C2(CCCCC2)C2(N=C(c3ccccc3)OC2=O)C12CCCCC2)c1ccccc1 (stereo not given) | 96% (inactive)
26 | CC(C)(C)OC(=O)CC1(O)CCCCC1 | 111% (inactive)
27 | O=c1[nH]c(=O)n(C2OC(CO)C(O)C2O)cc1I (stereo not given) | 100% (inactive) and 102% (inactive)
28 | O=[N+]([O-])c1cccc2ccc(N/N=C/c3ccccc3O)nc12 | 88.2% (inactive) and 94.8% (inactive)
29 | N=C(N)N1CCc2ccccc2C1 | 98.6% (inactive) and 116% (inactive)
30 | COc1cc(C2c3cc4c(cc3C(OC(=O)C[n+]3ccccc3)C3COC(=O)C23)OCO4)cc(OC)c1OC (stereo not given) | 33% (inactive)
31 | Cc1ccc(N)cc1S(=O)(=O)O | 125% (inactive) and 113% (inactive)
32 | Nc1c(S(=O)(=O)O)cc(Br)c2c1C(=O)c1ccccc1C2=O | 95.6% (inactive) and 106% (inactive)
33 | Cc1nc2c(=O)[nH]c(=S)[nH]c2[nH]c1=O | 98% (inactive) and 111% (inactive)
34 | N#Cc1c[nH]n2ccnc12 | 98.7% (inactive)
35 | COc1ccc([N+](=O)[O-])cc1OC | 105% (inactive)
36 | Nc1nc(=S)c2[nH]cnc2[nH]1 | 39.2% (inactive) and 85.7% (inactive)
37 | CCOC(=N)c1ccc(C(=N)OCC)cc1 | 113% (inactive)
38 | Cc1cc(O)c(C(C)C)cc1N=O | 115% (inactive) and 104% (inactive)
39 | OCCS | 101% (inactive)

same assay, conditions: 100 µM

Row | SMILES | growth
40 | CS/C(=C\c1ccc(C(=O)c2ccc(C)cc2)n1C)S(C)=O (stereo not given) | 103% (inactive)
